# Measured values from ChEMBL document CHEMBL3433997, “St. Jude Leishmania screening dataset” (2016).
# Tests used:
# Assay type in all cases: functional
# [1] = molecular target: Solute carrier family 2, facilitated glucose transporter member 1 (Homo sapiens) (UniProt P11166); experiment: ST_JUDE_LEISH: Cytotoxicity at 2uM final concentration against transgenic Leishmania Mexicana promastigotes LmGLUT1 that are glucose transport deficient and complemented with the human glucose transporter GLUT1. Activity is measured by DNA content using SYBR green in vitro
# [2] = molecular target: Hexose transporter 1 (Plasmodium falciparum) (UniProt O97467); experiment: ST_JUDE_LEISH: Cytotoxicity at 2uM final concentration against transgenic Leishmania Mexicana promastigotes LmPfHT that are glucose transport deficient and complemented with the Plasmodium falciparum hexose transporter. Activity is measured by DNA content using SYBR green in vitro
# [3] = molecular target: Glucose transporter (Leishmania mexicana) (UniProt O61059); experiment: ST_JUDE_LEISH: Cytotoxicity at 2uM final concentration against transgenic Leishmania Mexicana promastigotes LmGT2 that are glucose transport deficient and complemented with the L. Mexicana glucose transporter 2. Activity is measured by DNA content using SYBR green in vitro
# Solute carrier family 2, facilitated glucose transporter member 1 (Homo sapiens), sequence (P11166 whole entry): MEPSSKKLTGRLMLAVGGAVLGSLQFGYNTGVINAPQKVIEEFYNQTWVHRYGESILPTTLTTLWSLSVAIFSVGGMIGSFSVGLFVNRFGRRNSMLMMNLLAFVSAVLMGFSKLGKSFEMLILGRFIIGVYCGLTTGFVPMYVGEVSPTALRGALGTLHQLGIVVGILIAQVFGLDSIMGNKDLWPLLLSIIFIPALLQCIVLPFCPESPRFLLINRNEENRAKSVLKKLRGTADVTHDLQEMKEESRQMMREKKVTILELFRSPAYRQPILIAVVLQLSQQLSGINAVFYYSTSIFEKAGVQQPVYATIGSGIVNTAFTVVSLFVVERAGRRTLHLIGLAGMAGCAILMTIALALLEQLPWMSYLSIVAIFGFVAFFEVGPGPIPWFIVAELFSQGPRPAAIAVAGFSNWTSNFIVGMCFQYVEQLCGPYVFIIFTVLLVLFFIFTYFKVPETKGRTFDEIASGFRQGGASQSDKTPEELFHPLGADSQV
Compound,inhibition [1],inhibition [2],inhibition [3]
O=C(/C=C/c1ccc(C(F)(F)F)cc1)NCCCCCN1CCCN(C(=O)Nc2ccc(F)c(Cl)c2)CC1,1.19%,1.85%,0.39%
N#Cc1cc(C(=O)c2cc(Br)ccc2O)cn(C2CCCCC2)c1=O,0.39%,1.1%,3.8%
COc1ccc(-c2ccc(NC(=O)c3cccc(C#N)c3)cc2)cc1CN(C)C,1.28%,0.34%,0.41%
Cn1cc(C(=O)Nc2cccc(-c3cccc(-c4nc5ccccc5[nH]4)c3)c2)n(C)c1=O,4.31%,2.7%,2.54%
COc1cc(CNCCCCCCNCc2cc(OC)c3ccccc3c2OC)c(OC)c2ccccc12,8.25%,11.8%,13.6%
Cc1cc(Cl)c(S(=O)(=O)N2CCc3ccccc32)cc1OCC(=O)NC1CCCCC1,2.33%,1.17%,2.14%
Cc1nc(-c2nc(NCCc3c(C)noc3C)ncc2-c2ccsc2)sc1C,1.02%,1.58%,2.5%
CC(Cc1ccc(NC(=O)c2ccc(NCCc3ccccc3)cc2)cc1)NCCc1cccc(Cl)c1 (stereo unspecified),-0.04%,-0.81%,-1.31%
Cc1cc(C)c(CON2C(=N)N=C(N)NC2(C)C)cc1C,-0.51%,-0.15%,-0.63%
Cc1ccc(OCC2CCN(c3ncc(C(=O)NCCCN4CCCC4=O)cc3Cl)CC2)cc1,1.15%,-1.22%,0.72%
CC(C)CCCC(C)NC[C@@H](O)[C@H](Cc1ccccc1)NC(=O)c1cc(N2CCCC2=O)cc(N(c2ccccc2)S(C)(=O)=O)c1 (stereo partly specified),1.85%,2.61%,1.65%
CN(C)CCCOc1ccc(CN2CC[C@H](NC(=O)c3ccc(Cl)c(Cl)c3)C2)cc1Br,3.8%,0.94%,0.53%
COc1cccc(CNC(=O)c2ccnc(-c3ccc(CNCCOc4ccccc4)cc3)c2)c1,1.12%,1.69%,1.51%
COc1cccc(-c2cc3nc4c(c(NCCCn5ccnc5)n3n2)CCCC4)c1,2.73%,5.03%,2.77%
Nc1c2c(nc3ccc(NC(=O)CCCCCCc4ccccc4)cc13)CCCC2,-2.4%,-2.24%,-3.57%
CN1CCN(CCCN(Cc2csc(-c3ccc(CNCc4ccccc4)cc3)n2)S(=O)(=O)c2ccc(F)cc2)CC1,14.9%,17.1%,10.1%
Cc1nc(C)c(-c2ccc(S(=O)(=O)c3ccc(Cl)cc3)cc2)c(O)c1Br,4.93%,4.53%,4.12%
